Results taken from PubChem BioAssay AID1903 (Southern Research Specialized Biocontainment Screening …, 2009).
Screen size: about 310,000 compounds; about 1,200 (0.39%) were called active. How the calls were made is not given here. These entries were drawn from the full list. Measured potencies and affinities stand elsewhere.

The molecules below were run against Large T antigen (Simian virus 40) (UniProt P03070) (assay: TAg ATPase/helicase activity blockers – biochemical (AID 1903)). Details: SV40 large T antigen ATPase/helicase inhibition assay; at 20 µM; stronger effect = higher value.
Chain of Large T antigen (Simian virus 40) (P03070 whole entry, looked up): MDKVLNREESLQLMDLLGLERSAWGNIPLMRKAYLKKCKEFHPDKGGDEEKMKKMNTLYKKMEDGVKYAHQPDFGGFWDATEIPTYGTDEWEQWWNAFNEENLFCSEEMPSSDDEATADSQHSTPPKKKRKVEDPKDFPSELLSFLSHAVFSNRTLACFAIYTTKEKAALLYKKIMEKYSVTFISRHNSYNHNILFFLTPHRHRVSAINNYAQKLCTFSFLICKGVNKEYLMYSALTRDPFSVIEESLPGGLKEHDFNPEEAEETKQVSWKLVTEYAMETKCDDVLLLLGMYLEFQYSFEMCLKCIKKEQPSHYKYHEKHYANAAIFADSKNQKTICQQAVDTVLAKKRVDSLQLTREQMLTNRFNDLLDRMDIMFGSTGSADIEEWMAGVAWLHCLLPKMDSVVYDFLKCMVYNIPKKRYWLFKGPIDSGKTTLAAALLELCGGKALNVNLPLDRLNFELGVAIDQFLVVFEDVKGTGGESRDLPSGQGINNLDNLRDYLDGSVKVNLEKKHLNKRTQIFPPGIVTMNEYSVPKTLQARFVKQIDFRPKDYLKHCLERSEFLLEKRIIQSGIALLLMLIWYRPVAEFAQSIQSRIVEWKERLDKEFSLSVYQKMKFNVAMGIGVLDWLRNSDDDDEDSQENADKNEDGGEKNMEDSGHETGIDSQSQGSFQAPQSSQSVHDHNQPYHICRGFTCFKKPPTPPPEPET

inhibition, inactive:
O=C(Nc1cc(F)ccc1F)C1CCN(S(=O)(=O)c2cccc3nonc23)CC1 9.1%
CCCS(=O)(=O)c1c(S(=O)(=O)CCC)c2ccc(C(N)=O)cn2c1C(=O)c1ccc(F)cc1 24%
COCC(C)NC(C(=O)Nc1ccc(Cl)c([N+](=O)[O-])c1)c1ccccc1 (stereo not given) 0.39%
CC1(C)CC(C(=O)NCCC(c2ccccc2)c2ccco2)CCO1 (stereo not given) 3.84%
CC(=O)Nc1nonc1-c1nc2ccccc2n1CCC(C)C -3.72%
CCCCOc1cccc(C(=O)N(Cc2ccccc2)C2CCS(=O)(=O)C2)c1 (stereo not given) -0.72%
CC1CCN(C(=O)N[C@@H](Cc2ccccc2)C(=O)O)CC1 0.13%
O=C1C2C3CCC(O3)C2C(=O)N1c1cccc(O)c1 (stereo not given) -1.61%
COc1cccc(C(=O)Nc2nnc(-c3ccccc3)s2)c1OC 13.1%
O=C(Nc1ccncc1)C1CC(=O)N(c2ccc(F)cc2)C1 (stereo not given) 12.3%
COC(=O)C1=C(C(=O)OC)[C@@H]2N(C)c3ccc(OC)cc3[C@@]23C[C@@H](C(=O)OC)N(C(=O)c2ccco2)C3=N1 27.8%
COc1ccc(/C=C2\C(=O)ON=C2c2ccccc2)cc1OC 53.9%
COc1ccc(/C=C2/C(=O)ON=C2c2ccccc2)cc1OC 12.2%
Cc1ccc(C)c(NC(=S)NC(NC(=O)Cc2ccccc2)C(Cl)(Cl)Cl)c1 (stereo not given) 5.58%
CCN1CCN(CCCNC(=O)C2CCN(c3nnc(-n4cccc4)s3)CC2)CC1 12.4%
CC1CC(C)CN(CCCNC(=O)C2CCN(c3nnc(-n4cccc4)s3)CC2)C1 (stereo not given) 7.41%
CC1CCCCN1CCCNC(=O)C1CCN(c2nnc(-n3cccc3)s2)CC1 (stereo not given) 6.84%
CCOc1ccc(CCNC(=O)C2CCN(c3nnc(-n4cccc4)s3)CC2)cc1 7.09%
CCC1CCCCN1CCCNC(=O)C1CCN(c2nnc(-n3cccc3)s2)CC1 (stereo not given) 8.7%
Cc1ccc(C)n1-c1nnc(N2CCC(C(=O)NCCCN3CC(C)CC(C)C3)CC2)s1 (stereo not given) -2.68%
O=C(NC1CC(=O)N(c2ccc3c(c2)OCCO3)C1)N1CCCCC1 (stereo not given) 11.8%
CCN(CC)S(=O)(=O)c1ccc(S(=O)(=O)N2CCN(CCC#N)CC2)cc1 2.53%
CCCc1nc2ccc(NC(C)=O)cc2c(=O)n1Cc1ccccc1Cl 19.8%
CC1CCCCC1NC(=O)/C(C#N)=C/c1ccc(F)c(F)c1 (stereo not given) -0.71%
CC(=O)N1N=C(c2ccc(NS(C)(=O)=O)cc2)CC1c1ccc2nccnc2c1 (stereo not given) 8.1%
